Compounds without any hit were thinned out: in the full panel of roughly 83,000, 20% have a hit.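 Treatment: one concentration, 48 hours, 96-well format. Scoring: percent growth, with anything below 10 considered active.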 Calls of active or inactive are those of the source.
Tests used:
Assay in all cases: NCI-60 one-dose screen, 48 h (100 = growth as untreated, 0 = no growth, -100 = all killed)
Details in all cases: 10 µM
[1] = test system: HCT-15 colon
[2] = test system: HT29 colon
[3] = test system: SNB-75 CNS
[4] = test system: SNB-19 CNS
[5] = test system: U251 CNS
[6] = test system: PC-3 prostate
[7] = test system: SK-MEL-5 melanoma
[8] = test system: UACC-62 melanoma
[9] = test system: LOX IMVI melanoma
[10] = test system: SK-MEL-28 melanoma

Measured: growth

N#Cc1c(NC(=O)c2cccc(C(F)(F)F)c2)sc2c1CCC(O)=C2
active: [7] -38.3%
inactive: [1] 20.6% | [2] 80.4% | [3] 46.7% | [4] 42.4% | [5] 39.7% | [6] 39% | [8] 11.5% | [9] 33.9% | [10] 33.9%

C/C(=N\NC(N)=S)c1ccc(Nc2nc(SC(C)C)nc(-c3ccccc3)c2C#N)cc1
inactive: [1] 77.1% | [2] 57.9% | [3] 104% | [4] 63.5% | [5] 32% | [6] 59.2% | [7] 75.5% | [8] 48.1% | [9] 29.8%

CCOP(=O)(OCC)O[C@H]1CC[C@]2(C)[C@H]3CC[C@@H]4[C@@H]([C@](C)(O)CCC=C(C)C)CC[C@@]4(C)[C@]3(C)CC[C@H]2C1(C)C
active: [2] -50.2% | [7] -84.2% | [9] -100%
inactive: [1] 10.7% | [3] 51.4% | [4] 45.4% | [5] 12.8% | [6] 19.8% | [8] 43.5%

CC(=O)Nc1ccc(-n2cnc3cc(-c4ccc(O)cc4)ccc32)cc1F
active: [1] 5.21% | [2] -9.81%
inactive: [3] 24.1% | [4] 36.2% | [5] 16.7% | [6] 22.8% | [7] 12.5% | [8] 13.9% | [9] 27.8%

CC(=O)NNc1ccc2nnc(-c3ccc(Br)cc3)n2n1
inactive: [1] 93.8% | [2] 103% | [3] 121% | [4] 92% | [5] 93.3% | [6] 93.6% | [7] 95.4% | [8] 87.9% | [9] 100% | [10] 106%

CCCn1c(=O)c2[nH]c(-c3ccc(OCc4nc5ccccc5[nH]4)cc3)nc2n(CCC)c1=O
inactive: [1] 63.2% | [2] 61.2% | [3] 34.9% | [4] 37.1% | [6] 77.3% | [7] 44.6% | [8] 35.5% | [10] 102%
active: [5] 2.91% | [9] -2.38%

O=C1CCC(N2Cc3c(NCc4ccc(-c5ccccc5)cc4)cccc3C2=O)C(=O)N1 (stereo not drawn)
inactive: [1] 36.4% | [2] 109% | [3] 85.9% | [4] 56.2% | [5] 49.6% | [6] 50.4% | [7] 67.3% | [8] 75.5% | [9] 80.5% | [10] 91.4%

CC1=C2C(=C[C@@](C)(COCOCCCl)[C@@H]2O)C(=O)[C@](C)(O)C12CC2
active: [1] -38.9% | [2] -11.9% | [3] -53.2% | [4] -24.4% | [5] 1.56% | [6] 0.191% | [7] -62.3% | [8] -87% | [9] -82.2% | [10] -82.7%

COc1ccc([C@H]2C(C(=O)c3ccc(Cl)cc3)C3(N[C@@H]2c2ccccc2)C(=O)Nc2ccc(Br)cc23)cc1 (stereo partly drawn)
inactive: [3] 15.6% | [4] 20.1% | [6] 17.9%
active: [1] 0.62% | [2] -50.6% | [5] -18% | [7] 8.62% | [8] -55.4% | [9] -100%

CC1(c2ccccc2)NC(=O)N(CC(=O)Nc2ccc(C(=O)/C=C/C=C/c3ccccc3)cc2)C1=O (stereo not drawn)
inactive: [1] 12.8% | [2] 25.4% | [3] 54.9% | [4] 61.6% | [5] 14.7% | [6] 36.4% | [7] 51.6% | [8] 43.1% | [9] 26%

COc1ccc(-c2nc(S(=O)(=O)c3ccccc3)c(S(C)(=O)=O)o2)cc1
inactive: [3] 77.1% | [4] 84.4% | [5] 12% | [6] 78.2% | [7] 66.5% | [8] 33.5%
active: [1] -73% | [2] -55.2% | [9] -85.3%

CN(CCF)c1ccc(/C=C/C(=O)c2ccc(N)cc2O)cc1
inactive: [1] 49.8% | [2] 42.8% | [3] 102% | [4] 84.1% | [5] 70.3% | [6] 86.5% | [7] 68.1% | [8] 90.1% | [9] 78.9%

O=C(NO)c1ccc(CN2CCN(c3nc(-c4ccccc4)c4ccccc4n3)CC2)cc1
active: [7] -95.9% | [8] -23.9% | [9] -60.6%
inactive: [1] 22.5% | [2] 30.4% | [3] 81.7% | [4] 22.8% | [5] 15.2% | [6] 30.8%

Nc1cccnc1/C=N/NC(=S)NCCNC(=O)c1ccc(-n2nc(-c3ccccc3O)nc2-c2ccccc2O)cc1
active: [2] -42.8% | [6] 9.05% | [7] -42% | [8] -62.6% | [9] -45.2%
inactive: [1] 17.9% | [3] 48.1% | [4] 13.2% | [5] 12.4% | [10] 14.8%

Cc1nc(Nc2nc(C)c3ccc(OCCN4CCOCC4)cc3n2)[nH]c(=O)c1C
active: [1] -48.7% | [2] -56.9% | [4] -2.34% | [5] 8.71% | [7] -97.1% | [8] -84.6% | [9] -51.7%
inactive: [3] 25.9% | [6] 11.5%

CC(=C(c1ccc(OCCN2CCCCC2)cc1)c1ccc(OCCN2CCCCC2)cc1)c1ccccc1
active: [1] -0.0525% | [2] -26.2% | [5] 1.29% | [7] -90.9% | [8] -79% | [9] -96.6%
inactive: [3] 84.1% | [4] 38.7% | [6] 47.5%

CN1CCc2c(sc3ncnc(N/N=C/c4cn(-c5ccccc5)nc4-c4ccc(Cl)cc4)c23)C1
active: [1] 7.13% | [2] 5.95% | [8] 9.22% | [9] -65.7%
inactive: [3] 74.1% | [4] 34.3% | [5] 18.2% | [6] 55.2% | [7] 30.7%

CN1CCN(c2ccc(Nc3nc(NCCNC(=O)c4ccc(C(F)(F)F)cc4)c4sccc4n3)cc2)CC1
active: [1] -42.6% | [2] -67% | [3] -10.7% | [5] -17.7% | [7] -99.5% | [8] -89.7% | [9] -93.9% | [10] -96.3%
inactive: [4] 31.5% | [6] 41%

O=c1[nH]c2ccccc2cc1CSc1ccc(Nc2nccc(-c3ccc(Cl)cc3)n2)cc1
inactive: [7] 48.2% | [8] 23.7% | [10] 43.2%
active: [1] 8.92% | [2] 0.0418% | [3] -41.8% | [4] -40.3% | [5] -72.3% | [6] 8.58% | [9] -79.6%

CCOC(=O)c1c(CSc2ccccc2)n(C)c2cc(CN(C)C)c(O)c(CN(C)C)c12
inactive: [1] 20.5% | [2] 19.8% | [3] 89.4% | [4] 60.2% | [5] 30% | [6] 25.1% | [7] 36.4% | [8] 48.2% | [9] 22.2%

O=c1[nH]c2ccccc2cc1CSc1ccc(Nc2nccc(-c3ccc4ccccc4c3)n2)cc1
active: [6] 1.09% | [9] 3.77%
inactive: [1] 30.6% | [2] 49.9% | [3] 111% | [4] 71.2% | [5] 20% | [7] 77% | [8] 95.7%

Cc1ccc(-c2nc3ccc(C(=O)N=Nc4c(O)[nH]c5ccc(Cl)cc45)cc3[nH]2)cc1
active: [3] -49.3% | [4] -24% | [5] -100% | [6] -51.9% | [9] -100% | [10] -1.61%
inactive: [1] 67.7% | [2] 13.2% | [7] 22.1% | [8] 22.6%

CC(=O)Nc1ccc(-n2cnc3cc(-c4ccc(NS(C)(=O)=O)cc4)ccc32)cc1
inactive: [1] 32.4% | [2] 34.2% | [3] 35.6% | [4] 61.1% | [5] 59.8% | [6] 62.8% | [7] 69.5% | [8] 54.7%

Cn1cc(/C=N/Nc2cccc(Cl)n2)c2ccccc21
inactive: [1] 28.2% | [2] 44.1% | [3] 70.7% | [4] 76.9% | [5] 56.2% | [6] 58.4% | [7] 71.7% | [8] 67.7% | [9] 50.1% | [10] 104%

Cc1ccc(/C=C/C(=O)c2ccc(NC(=O)CSc3nnc(-c4c[nH]c5ccccc45)n3-c3ccccc3)cc2)cc1
inactive: [1] 79.5% | [2] 100% | [3] 91.5% | [4] 87.9% | [5] 78.5% | [6] 71.8% | [7] 94% | [8] 75.8% | [9] 78.4% | [10] 99.1%

O=C1Nc2ccc(Cl)cc2/C1=C/c1ccc(OCc2ccccn2)cc1
inactive: [1] 35.7% | [2] 67.5% | [3] 113% | [4] 50.7% | [5] 23.7% | [6] 62.1% | [7] 89.5% | [8] 66.7% | [9] 56.5% | [10] 100%

COc1cc(NC(=O)CSc2nnc(-c3ccc4nc(-c5ccc(Cl)cc5)[nH]c4c3)o2)cc(OC)c1OC
inactive: [1] 43.3% | [2] 61.7% | [3] 93.7% | [4] 86% | [5] 77% | [6] 46.9% | [7] 50.5% | [8] 37.8% | [9] 51.9%

Cc1ccc(NC(=O)NCn2c(=O)[nH]c3ccccc3c2=O)cc1
inactive: [1] 92.1% | [2] 109% | [3] 29% | [4] 52.6% | [5] 61.5% | [6] 84.1% | [7] 85.1% | [8] 60.9% | [9] 83.7%

— PubChem BioAssay (NCI)
